# Compounds with a hit are over-represented: about 3.3% of the library has one in this group of screens.
# UBC13 polyUb = blocks human UBC13 polyubiquitin chain formation; P61088; TR-FRET; inhibition, % at 20 µM; 330,000 tested, 0.47% active; in the data active means inhibition above about 45%, passing the limit was not always enough
# Target sequence (P61088 whole entry, looked up): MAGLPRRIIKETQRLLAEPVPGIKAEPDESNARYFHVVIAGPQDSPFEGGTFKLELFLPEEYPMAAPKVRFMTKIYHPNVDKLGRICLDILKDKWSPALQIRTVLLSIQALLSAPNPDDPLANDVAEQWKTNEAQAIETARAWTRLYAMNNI
# sPLA2-III inh = Blocks human group III sPLA2 activity | 370,000 tested, 0.56% active | QFRET BODIPY PC-A2 liposome hydrolysis, fluorescence | Q9NZ20 | inhibition, % at 12.2 µM;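 active means inhibition above mean plus 3 SD of compounds lying within the high and low control bounds, cut at about 19% in these data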;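 further: 0% = median of test compound wells and 100% = no enzyme DMSO wells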
# SUMO HTRF inh = inhibitors of human SUMOylation (UBC9); HTRF SUMOylation assay, SAE1/SAE2 + UBC9, in vitro; inhibition, % at 35 µM; 290,000 tested, 0.36% active; AID 2006; in the data active means inhibition above about 50%, passing the limit was not always enough
# Target sequence (P63279 whole entry, looked up): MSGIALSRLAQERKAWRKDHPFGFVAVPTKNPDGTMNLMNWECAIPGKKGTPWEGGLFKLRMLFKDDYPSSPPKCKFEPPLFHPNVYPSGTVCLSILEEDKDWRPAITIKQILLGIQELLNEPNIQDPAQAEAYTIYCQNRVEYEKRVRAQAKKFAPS
# GRIN3A LBD mod = modulators (binders) of human NR3A ligand-binding domain. NR3A LBD differential scanning fluorimetry, Tm shift; 0% = protein alone, 100% = glycine-bound protein. Tm shift relative to glycine control, % at 25 µM. 340,000 tested, 2.5% active. AID 1259313;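 active means melting temperature shift of at least 10% of the positive control shift, at one fixed dose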
# An asterisk follows results filed as active; . = not tested or not shown.
SMILES,UBC13 polyUb,sPLA2-III inh,SUMO HTRF inh,GRIN3A LBD mod
O=C(CCCCCn1c(=S)[nH]c2ccc(N3CCOCC3)cc2c1=O)NCc1ccc(Cl)cc1,43,-2,24,-1
COC[C@H]1O[C@]2(c3ccccc3)CO[C@H]1[C@@H](/C=C/c1ccccc1)C2,.,8,.,.
O=c1c2cc(N3CCOCC3)ccc2[nH]c(=S)n1Cc1ccc(Cl)cc1,5,6,5,38*
CCN1CCN(Cc2ccc(NC(=O)c3cc(NC(=O)c4nccnc4N)cc(OC)c3)cc2C(F)(F)F)CC1,33,-9,7,-25
CCOC(=O)c1cc(C)n(S(=O)(=O)c2ccc(C)cc2)c1C,3,1,-34,14*
O=C(COc1ccc(Cl)cc1)Nc1ccc(NC(=O)c2ccco2)cc1,0,9,20,17*
O=C(COC(=O)COc1ccc(Cl)cc1)Nc1ccc(F)c([N+](=O)[O-])c1,11,7,-1,12*
COc1ccccc1NC(=O)NCCc1c[nH]c2ccccc12,9,-71,13,-4
CCCCCCC(C)OC(=O)Nc1cccc2ccccc12 (configuration not stated),5,-4,3,10*
CC(=O)c1sc(N/N=C\c2ccc(Br)cc2)nc1C,-16,-4,-10,16*
COc1cccc(C(=O)n2ccc3ccc(-c4ccc5ccn(Cc6ccccc6)c5c4)cc32)c1,.,0,.,.
O=c1c2cc(F)ccc2sn1-c1ccc(F)cc1,-7,.,.,2
COc1ccc(-c2cc3ccccc3[nH]2)cc1,17,-10,7,14*
COCCNC(=O)CCC1CCN(Cc2ccc(-c3ccccc3)cc2)CC1,5,-7,80*,-1
COc1ccc(C(=O)OCCN(C)C2CN(Cc3cn(Cc4ccccc4Cl)nn3)S(=O)(=O)C2)cc1OC (configuration not stated),.,4,.,.
COc1cccc(-c2c(-c3cc(OC)cc(OC)c3)n(C)c3ccc(Br)cc23)c1,27,3,.,4
COC(=O)[C@]12C[C@H](CC(=O)NCCC(C)C)C(=O)N(Cc3cccc4ccccc34)C1=C[C@H](C(C)(C)C)O[C@@H]2C,.,-5,.,.
COC(=O)[C@]12C[C@H](CC(=O)NCC3CCCCC3)C(=O)N(CCC3=CCCCC3)C1=C[C@H](C1CCCC1)O[C@@H]2C,.,-16,.,.
CCOc1c(C#N)c(C#N)c2nc(C)cc(C)n12,3,1,11,14*
O=C(NC(=S)Nc1nc(-c2ccc(Br)cc2)cs1)c1ccco1,-2,6,16,30*
O=C(CCN1C(=O)C2CC=C(Cl)CC2C1=O)Nc1ccccc1O (configuration not stated),8,-2,7,11*
COc1ccc2nc(Nc3ccccc3OC)sc2c1,9,0,-20,19*
Cc1ccc(NC(=O)Nc2ccccc2)cc1[N+](=O)[O-],12,9,6,13*
Cc1ccc(-n2c3nc(=O)[nH]c(=O)c-3cc3cc([N+](=O)[O-])ccc32)cc1,-16,28*,-2,-3
C[C@H]1CN([C@@H](C)CO)C(=O)c2cccc(NC(=O)Nc3ccc(C(F)(F)F)cc3)c2O[C@@H]1CN(C)C(=O)Nc1ccc(F)cc1,32,-27,.,21*
SMILES,UBC13 polyUb,sPLA2-III inh,SUMO HTRF inh,GRIN3A LBD mod
S=c1[nH]nc(-c2cc(-c3ccccc3)n[nH]2)n1N=Cc1cccc(OCc2ccccc2)c1,.,3,.,.
C=CCn1c(COc2ccc(Cl)cc2)nnc1SCC(=O)c1ccccc1,.,-49,.,.
COc1ccc(Cl)cc1NC(=O)c1cc(-c2cc(C)ccc2O)n[nH]1,-9,1,30,300*
COC(=O)C12C=C3CC(C4CC4)=C3C(=O)N1Cc1[nH]c3ccccc3c1C2 (configuration not stated),.,-10,.,.
COC(=O)c1[nH]c2ccc(F)cc2c1NC(=O)C1=COCCO1,2,-5,17,17*
CCN(C[C@H]1N[C@@](CC)(C(=O)OC)[C@H]2C(=O)N(C)C(=O)[C@@H]12)S(=O)(=O)c1ccc(C(F)(F)F)cc1,5,12,.,1
O=C(COc1ccc(Br)cc1Br)NNC(=O)c1cccs1,0,-9,3,0
CC(C)NC(=O)Cn1c(-c2cncs2)nc2ccccc21,.,-4,.,.
O=C(C(c1ccccc1)c1ccccc1)N1CCN(CCN2C(=O)c3cccc4cccc(c34)C2=O)CC1,-3,-17,-3,-3
CCOC(=O)c1ccc(NC(=O)Oc2ccccc2)cc1,11,0,7,34*
Cc1ccc(/C=N/NS(=O)(=O)c2ccccc2)o1,5,-2,20,21*
CC(=O)Oc1ccc2cc(-c3nc4ccccc4n3C)c(=O)oc2c1,5,11,56*,2
COc1cc(C(=O)NCc2ccc(C)cc2)ccc1OC(F)F,3,10,-9,12*
CCOc1cccc(SCc2noc(C(=O)NCC3CCCO3)c2C(=O)O)c1 (configuration not stated),-6,2,-2,17*
Cc1ccc(NS(=O)(=O)c2ccc(OCC(=O)Nc3cccc([N+](=O)[O-])c3)c(C)c2)cc1,13,-66,-26,26*
COC(=O)[C@]12C[C@H](CC(=O)N3CCCC3)C(=O)N(CCc3ccc(OC)c(OC)c3)C1=C[C@H](C1CCCC1)O[C@@H]2C,.,8,.,.
CC[C@H](CCCc1ccccc1OC)CCS(=O)(=O)N(C)C,.,0,.,.
O=C(c1cc2ccccc2c(=O)o1)N1CCCC1,-1,0,6,.
O=C(/C=C/c1ccc(O)cc1)c1c(O)cc(O)cc1O,4,-2,0,-4
COc1ccc(-c2csc(NC(=O)c3ccco3)n2)cc1,1,3,-23,-6
Cc1[nH]nc(-c2ccc(OCc3cnn(-c4ccccc4)c3)cc2O)c1Oc1ccc(F)cc1,-2,-2,-8,20*
O=C(CN1C(=O)/C(=C2\SC(=S)N(CCS(=O)(=O)O)C2=O)c2ccccc21)Nc1cccc(Br)c1,.,-21,56*,12*
O=[N+]([O-])c1ccc(NCCOc2ccccc2Cl)nc1,-1,8,14,16*
O=C(NCCCSc1ccccc1)c1cc(Cl)ccc1O,6,-9,-12,12*
CN(CCO)c1cccc2c1S(=O)(=O)N(Cc1cn(Cc3ccc(F)cc3)nn1)Cc1ccccc1O2,.,-3,.,.
SMILES,UBC13 polyUb,sPLA2-III inh,SUMO HTRF inh,GRIN3A LBD mod
O=C(O)c1ccc2c(c1)C(=O)/C(=C\c1ccco1)C2=O,-28,1,34,3
Cc1nn(-c2ccccc2)c(Cl)c1/C=N/NS(=O)(=O)c1ccc(Br)cc1,-23,-27,-11,17*
CC(=O)c1ccc(NC(=O)Nc2cccc(Cl)c2)cc1,5,-46,5,35*
COc1cc2c(cc1NC(=O)C(C)OC(=O)c1ccc(S(=O)(=O)Nc3ccccc3Cl)cc1)oc1ccccc12 (configuration not stated),-29,0,15,10*
C=CCOC(=O)N[C@H](c1ccccc1)[C@H](C)/C=C/CC(=O)OC,.,-5,.,.
Cc1c(CCOC(=O)C23CC4CC(CC(C)(C4)C2)C3)sc[n+]1CC(=O)c1ccccc1,29,4,16,-2
CC(C)=CCC/C(C)=C/CNCC(=O)N1c2ccccc2[C@]2(C)C[C@@H]3C(=O)N(C/C=C(\C)CCC=C(C)C)CC(=O)N3[C@H]12,.,-3,.,.
O=C(O)CCN1C(=O)/C(=C\c2cccc(OCc3ccccc3)c2)SC1=S,-5,1,15,11*
COc1ccc(CCNc2oc(-c3ccc(OC)c(OC)c3)nc2C#N)cc1,0,-13,12,16*
O=C(Nc1ccc(F)cc1)N[C@@H]1C[C@@H]2O[C@H](CO)CC[C@@H]2O[C@@H]1CCc1ccc(C2=CCCC2)cc1,.,-19,.,.

# Assay outcomes deposited in PubChem by several laboratories.
